These sequences were tested against L1TD1 (assay: pooled miR-30 sensor sort-seq; sequence = guide strand). Settings: shRNA.
Further: reference of the scale not given here.

| Sequence | sensor-assay potency score (higher = more potent) |
| --- | --- |
| TATTTCTCCAGCTCTATGCTTT | -0.459 |
| TACTTCTCAAGTTTTCTTCTGT | 0.707 |
| TTGGATGTTAGTTCTTCTGTGT | 0.173 |
| TTGAATTTCCATTAAGACCTTA | 0.102 |
| TTGATCTTCTAGACTGTCTATT | -0.179 |
| ATCATTACTATTGTATTCGTTA | -0.576 |
| TCTTTCTTCAAGTATGTCCATT | -0.922 |
| TTTGATCTTCTAGACTGTCTAT | -0.16 |
| TTAAATCTAATACCGGAGCTAT | -1.12 |
| ATTTGCTGAAACTCTGTCCTAC | 0.491 |

These sequences were tested against LAMA2 in the same assay as above. Settings: shRNA.

| Sequence | sensor-assay potency score (higher = more potent) |
| --- | --- |
| TTGATTGCAGATTCGACACTGC | 0.517 |
| TTAAGTAACAATACATTAGTAT | -0.0119 |
| TTACATATCAGACAGGAGCCAG | -0.545 |
| TTTATTGTAATTCTTCTTCAGG | -0.611 |
| TAAATGTCAACTGTCCTCCTAC | 0.301 |
| TACATCTTTAGCTGTGTCGTTG | -0.19 |
| TTACATAATAGGCCTGTCCAGT | -0.57 |
| TAGTTTATTGTAATTCTTCTTC | -0.313 |
| TTTGTGAGCAAACATCATCAAG | -1.56 |
| TTGAGTTTATCTATTAGCCGGT | 0.45 |
| TTTGAGTTTATCTATTAGCCGG | -0.671 |
| TATCCAAGAAGTCTTCTCGGGT | -0.905 |

What follows are sequences tested against LAMB3 in the same assay as above. Settings: shRNA.

| Sequence | sensor-assay potency score (higher = more potent) |
| --- | --- |
| TATTTTTTCAAACTGCTCCCTC | 0.433 |
| TTATTCTCTCAAATCCCTCTTG | -0.105 |
| TCTTGAAGCTGGAATCTCCTGT | 0.664 |
| TAGGTCACAGCGCTCTCCCTGC | -0.878 |
| TTTGACTTTGAGTTGCTGGAAT | -0.395 |
| TTTTTTGACTTTGAGTTGCTGG | 0.33 |
| TTCTGCAGAACAGTAGCTGAGT | -0.497 |
| TAGGCTGTGCTCAGCATCCGGA | -0.616 |
| TCTTCTGCAGAACAGTAGCTGA | -1.16 |
| TCTGACATCTTCCTCCATCTGG | -0.297 |
| TTACTAGCTACACACCAGGGGT | -0.82 |
| TTTGCATCTAGGATCCGGGAGG | -1.03 |

What follows are sequences tested against LAMB4 in the same assay as above. Settings: shRNA.

| Sequence | sensor-assay potency score (higher = more potent) |
| --- | --- |
| TTGCTCTTTCTATTGTATCTTT | -0.796 |
| TTGACTTTTAAGAATTTCCCAG | -0.128 |
| TATTGTATCTTTCAGATCTTGA | 0.0271 |
| TATTTTGACAAGTTCATCGGTT | 0.404 |
| TTCACTTATACTTTCGATCTGA | 0.249 |
| TAGTCCTGTAGTGCTTGTCTTA | -1.22 |

From the OligoGym collection
